Measurements from PubChem BioAssay (NCATS).
Results filed as inconclusive are left out. Activity calls are given as the source filed them. Unless noted, the call rests on the fitted dose curve; in most records, active means well fitted curve in the direction sought with a large enough effect; inconclusive means small, poorly fitted or top-dose-only effect, or another doubt; inactive means no such curve, though single readings can be large; an effect the other way counts as inactive or inconclusive.

Legend:
[1] = biological target: Tyrosine-protein phosphatase non-receptor type substrate 1 (Homo sapiens) + Leukocyte surface antigen CD47 (Homo sapiens) (UniProt P78324+Q08722); test: CD47-SIRPalpha protein protein interaction - Alpha assay qHTS validation (AID 1347059);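 further: bead proximity luminescence from CD47 binding SIRPalpha after compound preincubation with SIRPalpha; on the % scale 0 is the no-effect control and ±100 the full control effect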
Chain of Tyrosine-protein phosphatase non-receptor type substrate 1 (Homo sapiens) + Leukocyte surface antigen CD47 (Homo sapiens) (P78324 whole entry, looked up): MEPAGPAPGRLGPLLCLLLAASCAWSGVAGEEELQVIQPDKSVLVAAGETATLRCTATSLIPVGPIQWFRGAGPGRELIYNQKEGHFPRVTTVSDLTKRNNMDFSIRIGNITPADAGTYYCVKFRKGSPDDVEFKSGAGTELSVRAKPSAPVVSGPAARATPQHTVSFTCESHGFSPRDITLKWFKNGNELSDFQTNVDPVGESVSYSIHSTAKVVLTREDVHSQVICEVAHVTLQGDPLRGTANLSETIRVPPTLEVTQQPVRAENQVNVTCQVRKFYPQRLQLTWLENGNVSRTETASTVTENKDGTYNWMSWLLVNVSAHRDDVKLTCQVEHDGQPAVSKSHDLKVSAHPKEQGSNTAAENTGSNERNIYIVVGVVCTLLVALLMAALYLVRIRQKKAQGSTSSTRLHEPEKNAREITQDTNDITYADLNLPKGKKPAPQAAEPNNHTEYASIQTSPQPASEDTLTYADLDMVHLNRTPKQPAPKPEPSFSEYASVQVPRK
Chain of Tyrosine-protein phosphatase non-receptor type substrate 1 (Homo sapiens) + Leukocyte surface antigen CD47 (Homo sapiens) (Q08722 whole entry, looked up): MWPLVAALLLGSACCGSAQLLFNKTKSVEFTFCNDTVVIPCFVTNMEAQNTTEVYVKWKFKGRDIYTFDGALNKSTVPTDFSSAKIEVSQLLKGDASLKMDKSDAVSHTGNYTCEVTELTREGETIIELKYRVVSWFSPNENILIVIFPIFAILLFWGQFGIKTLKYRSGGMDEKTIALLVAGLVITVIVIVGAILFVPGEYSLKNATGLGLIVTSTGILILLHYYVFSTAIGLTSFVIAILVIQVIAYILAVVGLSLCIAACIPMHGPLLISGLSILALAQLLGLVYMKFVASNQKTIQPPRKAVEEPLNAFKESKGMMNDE
In short: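 Binding is measured by AlphaScreen proximity: Ni-NTA acceptor beads capture His-CD47, streptavidin donor beads capture biotin-SIRPalpha. Each of three additions (SIRPalpha with compound, CD47, beads) incubates 30 min at room temperature protected from light.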

[2] = biological target: Parathyroid hormone/parathyroid hormone-related peptide receptor (Homo sapiens) (UniProt Q03431); test: qHTS for PTHR1 Agonists: Optimization Screen against the NCGC LOPAC library (AID 1347079);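 further: GloSensor cAMP luminescence in HEK-293 GP2 cells expressing human PTHR1 with IBMX; 0% is about no effect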
Chain of Parathyroid hormone/parathyroid hormone-related peptide receptor (Homo sapiens) (Q03431 whole entry, looked up): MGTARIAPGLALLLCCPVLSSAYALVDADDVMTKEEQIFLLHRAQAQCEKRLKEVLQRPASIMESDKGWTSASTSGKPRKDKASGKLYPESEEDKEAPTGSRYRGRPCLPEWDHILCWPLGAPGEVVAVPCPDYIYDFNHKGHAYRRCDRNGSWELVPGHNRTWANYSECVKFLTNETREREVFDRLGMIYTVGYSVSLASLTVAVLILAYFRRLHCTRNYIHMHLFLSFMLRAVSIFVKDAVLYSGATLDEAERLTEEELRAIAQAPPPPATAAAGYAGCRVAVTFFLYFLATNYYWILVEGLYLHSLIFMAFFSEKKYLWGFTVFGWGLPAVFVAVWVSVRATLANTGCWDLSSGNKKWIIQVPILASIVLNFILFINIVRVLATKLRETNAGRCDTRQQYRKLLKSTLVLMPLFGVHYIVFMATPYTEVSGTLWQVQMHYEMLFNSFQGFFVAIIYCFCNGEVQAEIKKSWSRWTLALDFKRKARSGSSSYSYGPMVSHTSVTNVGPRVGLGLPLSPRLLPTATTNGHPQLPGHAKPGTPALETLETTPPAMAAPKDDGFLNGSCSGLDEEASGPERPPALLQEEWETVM
In short: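 Agonist readout: GloSensor cAMP luminescence, read after 15 min at room temperature. HEK-293-derived GP2 line carries PTHR1; compounds tested as a titration for 1 hr at 37C in presence of IBMX. M-PTH (1-15) served as control.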

[3] = qHTS for Inhibitors of the Functional Ribonucleoprotein Complex (vRNP) of Lassa (LASV) Arenavirus: LASV Primary Screen - GLuc reporter signal (AID 1347082; calls by dose curve; tested in HEK293 reporter line; further: series mostly up to about 57 µM; on the % scale 0 is the no-effect control and ±100 the full control effect; nearly all actives have a fitted effect of over 60% in size)
[4] = qHTS for Inhibitors of the Functional Ribonucleoprotein Complex (vRNP) of Lassa (LASV) Arenavirus: Viability assay - alamar blue signal for LASV Primary Screen (AID 1347083; calls by dose curve; tested in HEK293 reporter line; further: series mostly up to about 57 µM; on the % scale 0 is the no-effect control and ±100 the full control effect; nearly all actives have a fitted effect of over 80% in size)
[5] = qHTS for Inhibitors of the Functional Ribonucleoprotein Complex (vRNP) of Lymphocytic Choriomeningitis Arenaviruses (LCMV): Viability assay - alamar blue signal for LCMV Primary Screen (AID 1347085; calls by dose curve; tested in HEK293 reporter line; further: series mostly up to about 57 µM; on the % scale 0 is the no-effect control and ±100 the full control effect; nearly all actives have a fitted effect of over 80% in size)
[6] = biological target: Nucleoprotein (Lymphocytic choriomeningitis virus (strain Armstrong)) (UniProt P09992); test: qHTS for Inhibitors of the Functional Ribonucleoprotein Complex (vRNP) of Lymphocytic Choriomeningitis Arenaviruses (LCMV): LCMV Primary Screen - GLuc reporter signal (AID 1347086; calls by dose curve; further: series mostly up to about 57 µM; on the % scale 0 is the no-effect control and ±100 the full control effect; nearly all actives have a fitted effect of over 70% in size)
Chain of Nucleoprotein (Lymphocytic choriomeningitis virus (strain Armstrong)) (P09992 whole entry, looked up): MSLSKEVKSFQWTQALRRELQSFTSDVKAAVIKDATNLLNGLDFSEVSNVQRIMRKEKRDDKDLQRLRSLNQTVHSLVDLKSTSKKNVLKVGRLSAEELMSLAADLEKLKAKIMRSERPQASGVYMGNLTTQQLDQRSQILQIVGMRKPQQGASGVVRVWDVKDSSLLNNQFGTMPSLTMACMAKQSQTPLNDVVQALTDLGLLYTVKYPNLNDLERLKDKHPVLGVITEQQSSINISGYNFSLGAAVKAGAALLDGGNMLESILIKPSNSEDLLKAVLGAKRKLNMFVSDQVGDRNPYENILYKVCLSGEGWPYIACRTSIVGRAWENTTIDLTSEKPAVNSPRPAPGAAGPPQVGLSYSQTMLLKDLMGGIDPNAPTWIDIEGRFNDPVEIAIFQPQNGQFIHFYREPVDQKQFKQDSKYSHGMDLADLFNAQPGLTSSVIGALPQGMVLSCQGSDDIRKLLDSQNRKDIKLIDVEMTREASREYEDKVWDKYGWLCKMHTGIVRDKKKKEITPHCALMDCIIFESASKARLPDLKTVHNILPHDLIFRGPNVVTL

[7] = qHTS of pediatric cancer cell lines to identify multiple opportunities for drug repurposing: Primary screen for TC32 cells (AID 1347089); further: on the % scale 0 is the no-effect control and ±100 the full control effect; nearly all actives have a fitted effect of over 60% in size
In short: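 Luminescent ATP read-out (CellTiter-Glo) of metabolically active TC32 cells after 48 h exposure. Concentration-response curves came from 11-point (MIPE, 0.78 nM–46 µM) or 8-point (NPC, 0.59 nM–46 µM) primary titrations; follow-up used 11 points.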

[8] = qHTS of pediatric cancer cell lines to identify multiple opportunities for drug repurposing: Primary screen for DAOY cells (AID 1347090);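 further: series mostly up to about 46 µM; plate controls were DMSO for no effect and bortezomib for full effect; nearly all actives have a fitted effect of over 55% in size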
In short: (§1)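 Cell viability, CellTiter-Glo luminescence; 500-1,000 cells/well, 8- or 11-point titration, 48 h compound exposure at 37 degrees C, 5% CO2. Controls: DMSO neutral, bortezomib 2.3 µM final as positive.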

[9] = qHTS of pediatric cancer cell lines to identify multiple opportunities for drug repurposing: Primary screen for A673 cells (AID 1347092); further: on the % scale 0 is the no-effect control and ±100 the full control effect; nearly all actives have a fitted effect of over 45% in size
In short: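 Cell viability of A673 measured by CellTiter-Glo ATP luminescence after 48 hours compound exposure. Dilution series spanned 0.78 nM to 46 µM (MIPE, 11-point) or 0.59 nM to 46 µM (NPC, 8-point); bortezomib 2.3 uM positive control.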

[10] = qHTS of pediatric cancer cell lines to identify multiple opportunities for drug repurposing: Primary screen for SK-N-MC cells (AID 1347093);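 further: series mostly up to about 46 µM; plate controls were DMSO neutral control for no effect and bortezomib for full effect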
In short: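 Metabolically active cells were quantified by ATP-dependent luminescence (CellTiter-Glo, 15 min at room temperature) following 48 h treatment. Cells had been plated at 500-1,000 per well and settled for 5 h beforehand.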

[11] = qHTS of pediatric cancer cell lines to identify multiple opportunities for drug repurposing: Primary screen for BT-37 cells (AID 1347094);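 further: series mostly up to about 57 µM; plate controls were DMSO for no effect and bortezomib for full effect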
In short: (§2)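 Primary screen of approved and investigational compounds on cells in growth media at 37 degrees C, 5% CO2. MIPE set at 11-point and NPC set at 8-point dilutions; viability scored by ATP-based luminescence at 48 hours.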

[12] = qHTS of pediatric cancer cell lines to identify multiple opportunities for drug repurposing: Primary screen for NB-EBc1 cells (AID 1347095);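 further: plate controls were DMSO neutral control for no effect and bortezomib for full effect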
In short: as §2

[13] = qHTS of pediatric cancer cell lines to identify multiple opportunities for drug repurposing: Primary screen for U-2 OS cells (AID 1347096);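 further: plate controls were DMSO wells for no effect and bortezomib positive control wells for full effect; nearly all actives have a fitted effect of over 50% in size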
In short: (§3)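 Cells (500-1,000/well) rested 5 h, then received compounds for 48 h; metabolically active cells were measured by CellTiter-Glo luminescence. Final concentrations spanned up to 46 µM (MIPE, 11-point) or 0.59 nM-46 µM (NPC, 8-point) in primary screens, 11-point in follow-ups.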

[14] = qHTS of pediatric cancer cell lines to identify multiple opportunities for drug repurposing: Primary screen for Saos-2 cells (AID 1347097); further: on the % scale 0 is the no-effect control and ±100 the full control effect; nearly all actives have a fitted effect of over 40% in size
In short: as §2

[15] = qHTS of pediatric cancer cell lines to identify multiple opportunities for drug repurposing: Primary screen for SK-N-SH cells (AID 1347098); further: on the % scale 0 is the no-effect control and ±100 the full control effect; nearly all actives have a fitted effect of over 65% in size
In short: as §3

[16] = qHTS of pediatric cancer cell lines to identify multiple opportunities for drug repurposing: Primary screen for NB1643 cells (AID 1347099);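 further: plate controls were DMSO neutral control for no effect and bortezomib positive control for full effect; nearly all actives have a fitted effect of over 50% in size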
In short: as §2

[17] = qHTS of pediatric cancer cell lines to identify multiple opportunities for drug repurposing: Primary screen for LAN-5 cells (AID 1347100);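 further: plate controls were DMSO neutral control for no effect and bortezomib positive control for full effect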
In short: as §3

[18] = qHTS of pediatric cancer cell lines to identify multiple opportunities for drug repurposing: Primary screen for BT-12 cells (AID 1347101);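 further: plate controls were DMSO for no effect and bortezomib positive control for full effect; nearly all actives have a fitted effect of over 25% in size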
In short: as §3

[19] = qHTS of pediatric cancer cell lines to identify multiple opportunities for drug repurposing: Primary screen for Rh18 cells (AID 1347102); further: on the % scale 0 is the no-effect control and ±100 the full control effect; nearly all actives have a fitted effect of over 65% in size
In short: as §3

[20] = qHTS of pediatric cancer cell lines to identify multiple opportunities for drug repurposing: Primary screen for SJ-GBM2 cells (AID 1347091);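 further: plate controls were DMSO neutral control for no effect and bortezomib for full effect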
In short: as §1

CN1C(=O)CCS(=O)(=O)C1c1ccc(Cl)cc1 (stereo unspecified)
inactive: outcome [1] | outcome [2] | Potency [3] | Potency [4] | Potency [5] | Potency [6] | Potency [7] | Potency [8] | Potency [9] | Potency [10] | Potency [11] | Potency [12] | Potency [13] | Potency [14] | Potency [15] | Potency [16] | Potency [17] | Potency [18] | Potency [19]

C=C(C)[C@H]1CN[C@H](C(=O)O)[C@H]1CC(=O)O
inactive: outcome [1] | outcome [2] | Potency [3] | Potency [4] | Potency [5] | Potency [6] | Potency [7] | Potency [8] | Potency [20] | Potency [9] | Potency [10] | Potency [11] | Potency [12] | Potency [13] | Potency [14] | Potency [15] | Potency [16] | Potency [17] | Potency [18] | Potency [19]

CC(C)N(CCC(C(N)=O)(c1ccccc1)c1ccccn1)C(C)C (stereo unspecified)
inactive: outcome [1] | outcome [2] | Potency [3] | Potency [4] | Potency [5] | Potency [6] | Potency [7] | Potency [8] | Potency [20] | Potency [9] | Potency [10] | Potency [11] | Potency [12] | Potency [13] | Potency [14] | Potency [15] | Potency [16] | Potency [17] | Potency [18] | Potency [19]

O=c1[nH]c(=O)n([C@H]2C[C@H](O)[C@@H](CO)O2)cc1F
inactive: Potency [3]

Nc1nc2ccc(OC(F)(F)F)cc2s1
inactive: Potency [3]

O=C(O)c1ccccc1-c1ccc(C(F)(F)F)cc1
inactive: Potency [3] | Potency [4]

Cc1onc(-c2ccccc2)c1C(=O)N[C@@H]1C(=O)N2[C@@H](C(=O)O)C(C)(C)S[C@@H]12
inactive: Potency [3] | Potency [4]

CC12CCC(CC1)C(C)(C)O2
inactive: Potency [3] | Potency [4] | Potency [5] | Potency [6]

C[C@H]1C[C@H](O)c2ccsc2S1(=O)=O
inactive: Potency [3] | Potency [4] | Potency [5] | Potency [6]

CS(=O)(=O)c1ccc([C@@H](O)[C@@H](CF)NC(=O)C(Cl)Cl)cc1
inactive: Potency [3] | Potency [4] | Potency [5] | Potency [6]

O=C(c1ccccc1)c1ccccc1
inactive: Potency [3] | Potency [4] | Potency [5] | Potency [6]

CC(C)Cc1ccc(CC(=O)O)cc1
inactive: Potency [3] | Potency [4] | Potency [5] | Potency [6]

CC(C)[C@H](N)C(=O)OCCOCn1cnc2c(=O)[nH]c(N)nc21
inactive: Potency [3] | Potency [4] | Potency [5] | Potency [6]

CC(=O)Nc1c(I)c(NC(C)=O)c(I)c(C(=O)O)c1I
inactive: Potency [3] | Potency [4] | Potency [5] | Potency [6]

N=C(N)N1CCc2ccccc2C1
inactive: activity change, negative = inhibition [3] -8.85% [at 5.82 µM] | activity change, negative = reduced viability [4] -0.684% [at 5.82 µM] | activity change, negative = lower viability [5] -9.02% [at 5.82 µM] | activity change, negative = inhibition [6] -2.35% [at 5.82 µM]

COc1c(N2C[C@@H]3CCCN[C@@H]3C2)c(F)cc2c(=O)c(C(=O)O)cn(C3CC3)c12
inactive: Potency [3] | Potency [4] | Potency [5] | Potency [6]
